FLuc modulator – counter-screen for miR-21 project: firefly luciferase inhibitors or activators. P08659. purified FLuc, Km substrates, luminescence inhibition. Potency, µM (top dose mostly 57.5 µM), for the others: at the highest dose activity change, negative = inhibition, usual class: inhibitors. 6.9% of 360,000 active. AID 588342;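 note: plate controls were vehicle for no effect and reference inhibitor for full effect; nearly all actives have a fitted effect of over 55% in size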
Target sequence (P08659 whole entry, looked up): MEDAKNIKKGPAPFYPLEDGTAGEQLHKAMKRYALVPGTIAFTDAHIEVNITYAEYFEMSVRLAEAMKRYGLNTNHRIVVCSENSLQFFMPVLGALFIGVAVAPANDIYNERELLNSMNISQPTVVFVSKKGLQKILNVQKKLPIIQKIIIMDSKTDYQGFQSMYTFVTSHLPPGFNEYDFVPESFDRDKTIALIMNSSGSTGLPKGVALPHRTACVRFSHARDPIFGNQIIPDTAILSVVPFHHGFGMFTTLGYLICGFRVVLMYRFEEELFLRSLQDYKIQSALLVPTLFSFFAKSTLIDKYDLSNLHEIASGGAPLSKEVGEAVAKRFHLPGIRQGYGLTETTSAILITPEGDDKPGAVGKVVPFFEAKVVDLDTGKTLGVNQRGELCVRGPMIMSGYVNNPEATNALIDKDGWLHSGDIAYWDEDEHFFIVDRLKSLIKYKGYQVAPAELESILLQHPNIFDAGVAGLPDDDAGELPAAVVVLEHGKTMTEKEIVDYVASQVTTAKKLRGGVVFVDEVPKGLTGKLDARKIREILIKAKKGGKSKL
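Purified P. pyralis luciferase, 10 nM final, with Km-level 10 uM D-luciferin and 10 uM ATP in 50 mM Tris acetate pH 7.5, 10 mM Mg acetate, 0.01% Tween-20, 0.05% BSA; 6-point qHTS titration about 60 µM downward; luminescence read.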
ELG1 genotoxic – induces genotoxicity in HEK293T cells with luciferase-tagged ELG1; Potency, µM (doses to about 46 µM), for inactives: at the highest dose activity change, positive = activation, actives largely listed as activators; HEK293T ELG1-luciferase reporter, luminescence, 16 h; 1.3% of 330,000 active; note: % of control where 0% means no effect; nearly all actives have a fitted effect of over 60% in size
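16 hr compound incubation (37 °C, 5% CO2) of HEK293T cells carrying luciferase-tagged ELG1; luciferase then measured by ONE-Glo luminescence after 30 min at RT.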
Rab9 promoter act – activators of Rab9 promoter | AID 485297 | Potency, µM (top dose mostly 9.22 µM), for the others: top-dose activation, negative = inhibition, hits mostly activators | 2.8% of 320,000 active | Huh7 Rab9 promoter-luciferase reporter, luminescence, 24 h; note: % of control where 0% means no effect; nearly all actives have a fitted effect of over 60% in size
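Cell-based reporter: Huh7 stable for Rab9 promoter-driven luciferase, plated in reduced-serum medium with 10% FBS at 1500 cells/well, compound-treated 24 h at 37 °C, luminescence read after 10 min reagent.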
ELG1 DNA repair – blocks ELG1-dependent DNA repair in HEK293T cells; AID 504467; HEK293T ELG1-luciferase reporter, luminescence, 16 h; DNA damage induced by 5-fluorouridine; 2.3% of 330,000 active; Potency, µM (titrated, usually from 46.1 µM), for inactives: at the highest dose activity change, negative = inhibition, usual class: inhibitors; note: % is set by controls: 0 for no effect and ±100 for the full control effect; nearly all actives have a fitted effect of over 55% in size
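Quantitative HTS, concentration-response format. 2,000 cells/well co-treated with 5-fluorouridine and compound, 16 hr in 5% CO2 at 37 °C; ONE-Glo luminescence read after 30 min.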
SMN2 splice enh – increases expression of the SMN2 splice variant | HEK293 SMN2-luciferase splicing reporter, luminescence, 30-36 h | Potency, µM (titrated, usually from 46.1 µM), inactives show at the top dose activity change, positive = activation, usual class: activators | 2.8% of 210,000 active | AID 1458; note: % of control where 0% means no effect; nearly all actives have a fitted effect of over 55% in size
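qHTS luciferase splicing reporter: luminescence rises when SMN2 exon 7 is included in transfected HEK293 cells. Compound exposure lasted 30-36 h at 37C, with 4.5 mM final sodium butyrate as control, followed by a ONE-Glo read.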
NPC1 prom act – NPC1 promoter activation. AID 485313. Potency, µM (highest dose often 9.22 µM), for the others: top-dose activation, hits mostly activators. 2.4% of 320,000 active. Huh7 NPC1 promoter luciferase reporter, 24 h; note: % of control where 0% means no effect; nearly all actives have a fitted effect of over 60% in size
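In 1536-well qHTS, Huh7 cells harboring an NPC1 promoter–luciferase construct received compound for 24 h; activation was quantified by luminescence following luciferase reagent addition.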
* marks the source's active call; other numbers are inactive results; ? = inconclusive; · = no result shown; [ ] = dose if it differs, or a comment. Compounds with a hit are over-represented: about 9.2% of the library has one in this group of screens. Calls come from the whole dose curve; as a rule, active = well fitted curve in the direction sought with a large enough effect; inconclusive = small, poorly fitted or top-dose-only effect, or another doubt; inactive = no such curve, though single readings can be large; an effect the other way counts as inactive or inconclusive. Potency is the fitted concentration of half-maximal effect.

SMILES | FLuc modulator | ELG1 genotoxic | Rab9 promoter act | ELG1 DNA repair | SMN2 splice enh | NPC1 prom act
COc1ccc(-n2c(C)cc(/C=C3\C(=O)NN(c4ccccc4)C3=O)c2C)cc1 | 2.69µM* | ? | 26.8% | ? | ? | ?
CCN1CCN(C(=O)c2cc(COc3ccc(C(C)=O)cc3OC)on2)CC1 | 12µM* | ? | 3.16µM* | ? | · | 2.24µM*
Cc1ccc(-n2c(C)cc(/C=N/NC(=O)c3ccc(CN4CCOCC4)cc3)c2C)cc1 | 15.1µM* | -6.7% | -1.3% | -3.3% | -31.9% | -2.9%
CCc1ccc(C(=O)NNC(=O)c2ccc(OCC(=O)N3CCOCC3)c(OC)c2)cc1 | 0.0% | -0.3% | -11.6% | ? | · | -5.6%
Nc1nc2c(C(=O)N3CCOCC3)nnn2c2ccccc12 | 12µM* | ? | 3.16µM* | ? | · | 3.16µM*
COc1ccc(OC(=O)c2ccc3nsnc3c2)cc1 | 7.57µM* | 2.1% | -0.8% | 9.0% | 0.6% | 2.0%
COc1ccc(S(=O)(=O)NC2CC(=O)N(c3cccc(F)c3)C2)cc1OC (stereo not drawn) | 6.2% | -1.5% | -1.6% | 4.5% | · | 0.0%
CCC(=O)Nc1cccc(NC(=S)NC(=O)c2ccc(C)cc2)c1 | 6.75µM* | ? | 1.58µM* | ? | 10µM* | 2µM*
COc1ccccc1C(=O)Oc1c(Sc2ccccc2)c(C)nn1C(C)(C)C | -1.1% | · | · | · | -7.8% | ·
O=C(Nc1nnc(S(=O)(=O)N2CCN(c3ccc(F)cc3)CC2)s1)c1ccc(Cl)cc1 | -11.3% | · | · | · | · | ·
CCC(C)N(C(=O)COC(=O)c1cc([N+](=O)[O-])ccc1N)C1CCS(=O)(=O)C1 (stereo not drawn) | 0.5% | 12.3% | -1.2% | -3.6% | · | 1.1%
O=C(Nc1ccc(N2CCCCC2)cc1)c1ccc(F)cc1F | 1.35µM* | ? | 0.355µM* | ? | · | 0.316µM*
O=C(NCCCN1CCOCC1)c1cc2c([nH]c3ccccc32)c(-c2cccc(Br)c2)n1 | 5.1% | -12.3% | -2.1% | 1.64µM* | · | -0.9%
CCc1ccccc1NC(=O)CN(C)C(=O)CSc1nnc(Nc2ccc(C)cc2)s1 | 9.53µM* | -3.0% | -4.4% | ? | -23.3% | -0.3%
C=CCSc1nc2c(cnn2-c2ccccc2)c(=O)n1N | 8.49µM* | ? | 1.41µM* | ? | · | 1.41µM*
CN1[C@H](Cc2ccccc2)C=C[C@]1(C)C(=O)NCC1CC1 | · | · | · | · | -5.9% | ·
Cc1cc(C)n2nc(SC(C)C(=O)Nc3ccccc3F)nc2n1 (stereo not drawn) | · | 7.6% | · | 2.0% | · | ·
COC(=O)C1Cc2c([nH]c3ccccc23)C(C(C)C)N1 (stereo not drawn) | -2.5% | 3.2% | -11.8% | ? | · | -0.6%
COc1ccc2c(CNC3CCCCCC3)c(C(=O)O)n(Cc3ccc(C)cc3)c2c1 | -5.2% | · | · | · | · | ·
CCC(=O)c1ccc(N2CCN(C(=O)c3ccccc3F)CC2)c(F)c1 | -9.5% | -13.8% | -4.2% | ? | -22.6% | 8.2%
O=C(Cc1ccccc1)Nc1ccc(NC(=S)NC(=O)c2ccccc2)cc1 | 1.2% | 5.4% | 3.4% | -15.5% | · | -0.5%
Cc1nn(-c2ccc(N3CCCCC3)nn2)c(C)c1CCC(=O)Nc1ccccc1F | 19µM* | -0.1% | ? | ? | · | ?
O=C(CCCCCn1c(=O)c2sccc2n(Cc2ccc(Cl)cc2)c1=O)NCc1ccc2c(c1)OCO2 | 6.9% | · | · | · | -3.4% | ·
Cc1ccc(C)n1-c1c(C(=O)NCCCN2CCN(c3ccc(F)cc3)CC2)sc2ncccc12 | 1.1% | · | · | · | · | ·
Cc1cc(NC(=O)Nc2ccc(F)cc2F)n(C)n1 | -3.5% | 6.9% | 17.4% | -6.7% | -5.3% | 6.1%
SMILES | FLuc modulator | ELG1 genotoxic | Rab9 promoter act | ELG1 DNA repair | SMN2 splice enh | NPC1 prom act
O=C(NCCc1cn2ccccc2n1)c1ccccc1F | 2.3% | 1.4% | -0.1% | 15.8% | -13.6% | -0.4%
COC(=O)c1nn(-c2ccc3c(c2)CCN3C(C)=O)cc1O | 0.536µM* | ? | 3.16µM* | -19.1% | ? | 0.501µM*
Cc1csc(N(C(=O)c2cccc(S(=O)(=O)N(C)C)c2)c2ccccc2)n1 | -11.0% | -19.8% | 7.3% | 14.6µM* | -11.9% | 9.7%
COc1cccc(-c2nc(C(=O)NCCCN3CCOCC3)cc3c2[nH]c2ccccc23)c1 | -0.9% | -0.4% | -4.8% | ? | · | -1.9%
CC(C)CN(C(=O)COC(=O)c1ccc(Br)cc1)c1c(N)n(Cc2ccccc2)c(=O)[nH]c1=O | -1.1% | -0.3% | -1.0% | -13.4% | · | 4.3%
O=C1c2ccccc2-c2nnc(-c3ccc(F)cc3)cc21 | 0.426µM* | ? | 0.316µM* | ? | 2.51µM* | ?
COC(=O)c1c(-c2cccnc2)csc1NC(=O)c1cc(C)on1 | 6.01µM* | ? | 1.78µM* | ? | 11.2µM* | 2µM*
Cc1cc(OC(C)C(=O)N(Cc2ccc(N(C)C)cc2)Cc2ccco2)ccc1Cl (stereo not drawn) | ? | · | · | · | -24.2% | ·
CC(=O)c1sc(NC(=O)CN2C(=O)C3CC=CCC3C2=O)nc1-c1ccccc1 (stereo not drawn) | 2.2% | -3.4% | -2.8% | 0.2% | · | -0.8%
Cc1c(C(=O)O)oc2ccc(S(=O)(=O)NCc3ccccc3)cc12 | 4.8% | -0.4% | 0.7% | 9.2µM* | 3.2% | 5.2%
O=c1[nH]c(CSc2ccccn2)nc2ccccc12 | 13.5µM* | ? | 2.82µM* | ? | 11.2µM* | 2.51µM*
O=C1N=C(N2CCOCC2)S/C1=C\c1ccc(-c2ccccc2Cl)o1 | 1.0% | -3.3% | -7.2% | ? | -16.7% | -3.7%
CN(C)/C=C/C(=O)c1cnc(-c2cccc(Cl)c2)s1 | 12µM* | ? | 1.26µM* | ? | 14.1µM* | 3.16µM*
CCCCCn1c(SCc2ccncc2)nc2cc(C(=O)NCc3ccco3)ccc2c1=O | 1.9% | -9.2% | 1.3% | 6.51µM* | 1.5% | -3.9%
CC(C)(C)c1ccc(OCC(=O)Nc2ccncc2)c(Br)c1 | 21.3µM* | 1.0% | -1.4% | -11.6% | · | -1.8%
CCCCN1C(=O)C(=O)N(CC(=O)c2cc(C)n(C3CC3)c2C)C1=O | · | 5.9% | 7.6% | ? | · | 13.4%
Cc1cc(C)c(C(=O)/C=C/c2cccs2)c(=O)[nH]1 | -1.1% | -12.8% | -2.7% | ? | -4.3% | -3.9%
CC(=O)Oc1ccc(/C=C/c2nc3ccccc3c(=O)o2)cc1 | 0.426µM* | 4.3% | ? | 22.4% | · | ?
O=C(/C=C/c1cccs1)N1CCN(c2ccccc2F)CC1 | -13.4% | 6.3% | -4.1% | ? | 10.0% | -2.8%
CC(C)(C)c1ccc(OCc2cnc(Cl)s2)cc1 | 13.5µM* | ? | ? | ? | 3.3% | 16.7%

Bioassay records deposited in PubChem BioAssay by National Center for Advancing Translational Sciences (NCATS).
